Laboratory results as given in PubChem BioAssay (NCI).
About 83,000 compounds went through this panel and 20% of them were active in at least one assay; those are over-represented in the sample as a whole.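 Compound tested at a single concentration for 48 hours in 96-well plates; a percent growth value below 10 was scored as active.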 Activity calls are given as the source filed them.

How the values were obtained:
Test in all cases: NCI-60 one-dose screen, 48 h (100 = growth as untreated, 0 = no growth, -100 = all killed)
Conditions in all cases: 10 µM unless noted
NCI-H23 lung = tested on: NCI-H23 lung
NCI-H322M lung = tested on: NCI-H322M lung
HOP-62 NSCLC = tested on: HOP-62 NSCLC
NCI-H460 lung = tested on: NCI-H460 lung
HOP-92 NSCLC = tested on: HOP-92 NSCLC
NCI-H522 lung = tested on: NCI-H522 lung
A549/ATCC NSCLC = tested on: A549/ATCC NSCLC
786-0 renal = tested on: 786-0 renal
COLO 205 colon = tested on: COLO 205 colon
NCI-H226 lung = tested on: NCI-H226 lung

Measured: growth

C#CC(OC(=O)N(C)C)(c1ccccc1)c1ccc(F)cc1 (stereo not drawn)
inactive: NCI-H23 lung 98.7% | NCI-H322M lung 128% | HOP-62 NSCLC 116% | NCI-H460 lung 96.7% | HOP-92 NSCLC 92.9% | NCI-H522 lung 83.2% | A549/ATCC NSCLC 75% | 786-0 renal 120% | COLO 205 colon 158%

O=C(O)c1cn(C2CC2)c2cc(N3CCN(Cc4c(O)ccc5ccccc45)CC3)c(F)cc2c1=O
inactive: NCI-H23 lung 21.9% | NCI-H322M lung 22% | NCI-H522 lung 19.7% | 786-0 renal 29.5% | COLO 205 colon 27.1%
active: HOP-62 NSCLC -41.1% | NCI-H460 lung 5.64% | HOP-92 NSCLC -8.22% | A549/ATCC NSCLC -21.9%

CSc1nc(=S)c2nc(SC)n(-c3ccccc3)c2[nH]1
inactive: NCI-H23 lung 103% | NCI-H322M lung 96.8% | HOP-62 NSCLC 85.5% | NCI-H460 lung 95.5% | HOP-92 NSCLC 77.6% | NCI-H522 lung 70.1% | A549/ATCC NSCLC 97.8% | 786-0 renal 101% | COLO 205 colon 101%

Cn1cc(-c2nnc(-c3cn(C)c4ncccc34)s2)c2ccccc21
inactive: NCI-H226 lung 96% | NCI-H322M lung 92.7% | HOP-62 NSCLC 65.8% | NCI-H460 lung 75.1% | HOP-92 NSCLC 30.2% | NCI-H522 lung 32.1% | A549/ATCC NSCLC 57.6% | 786-0 renal 78.4%

C=C(C)[C@@H]1CC[C@]2(C)[C@H](C(=O)C=C3[C@@H]4C[C@](C)(C(=O)N5CCN(C)CC5)CC[C@]4(C)CC[C@]32C)[C@@]1(C)CCC#N
active: NCI-H23 lung -73.6% [100 µM] | NCI-H322M lung -98.6% [100 µM] | HOP-62 NSCLC -84.5% [100 µM] | NCI-H460 lung -89.9% [100 µM] | HOP-92 NSCLC -45.6% [100 µM] | NCI-H522 lung -68.9% [100 µM] | A549/ATCC NSCLC -67.3% [100 µM] | 786-0 renal -85.5% [100 µM] | COLO 205 colon -69.4% [100 µM]

CC(C)=CCC[C@](C)(O)[C@H]1CC[C@]2(C)[C@@H]1CC[C@@H]1[C@@]3(C)CC[C@H](OC(=O)CCC(=O)O)C(C)(C)[C@@H]3CC[C@]12C
active: HOP-62 NSCLC -5.43% [100 µM] | NCI-H460 lung 4.47% [100 µM] | NCI-H522 lung 9.19% [100 µM]
inactive: NCI-H23 lung 16.9% [100 µM] | NCI-H322M lung 27.4% [100 µM] | HOP-92 NSCLC 13.3% [100 µM] | A549/ATCC NSCLC 19.5% [100 µM] | 786-0 renal 23% [100 µM] | COLO 205 colon 12.9% [100 µM]

COc1ccc(C2=C(c3cn(C)c4ccccc34)C(=O)OC2)cc1OC
inactive: NCI-H23 lung 54.6% | NCI-H322M lung 65.5% | HOP-62 NSCLC 31.5% | NCI-H460 lung 29.6% | HOP-92 NSCLC 16.4% | NCI-H522 lung 13.3% | A549/ATCC NSCLC 42.3% | 786-0 renal 41.2% | COLO 205 colon 12.6%

FC(F)(F)c1ccc2c(c1)Sc1ccccc1N2
inactive: NCI-H23 lung 96.4% | NCI-H322M lung 103% | HOP-62 NSCLC 97% | NCI-H460 lung 104% | HOP-92 NSCLC 79.9% | NCI-H522 lung 84.9% | A549/ATCC NSCLC 95.4% | 786-0 renal 89.6% | COLO 205 colon 110%

C#CCNC(=O)CC[C@@H](C)[C@H]1CC[C@H]2[C@@H]3CC[C@@H]4CC(=O)CC[C@]4(C)[C@H]3CC[C@]12C
active: NCI-H23 lung -27.5% [100 µM] | NCI-H322M lung -5.44% [100 µM] | HOP-62 NSCLC -56.3% [100 µM] | NCI-H460 lung -55.5% [100 µM] | HOP-92 NSCLC -71.6% [100 µM] | NCI-H522 lung -63.8% [100 µM] | A549/ATCC NSCLC 6.94% [100 µM] | 786-0 renal -71.9% [100 µM] | COLO 205 colon -70.9% [100 µM]

Brc1ccc2c(c1)CN(C1CCCCC1)CO2
inactive: NCI-H23 lung 96.9% | NCI-H322M lung 124% | HOP-62 NSCLC 100% | NCI-H460 lung 102% | HOP-92 NSCLC 89.3% | NCI-H522 lung 108% | A549/ATCC NSCLC 110% | 786-0 renal 117% | COLO 205 colon 116%

CN(C)c1cc(NN=C(c2ccc(O)cc2)c2ccc(O)cc2)c([N+](=O)[O-])cc1[N+](=O)[O-]
inactive: NCI-H23 lung 41% | NCI-H322M lung 117% | HOP-62 NSCLC 58% | NCI-H460 lung 30.4% | HOP-92 NSCLC 73% | A549/ATCC NSCLC 13.2% | 786-0 renal 16.7% | COLO 205 colon 89.5%
active: NCI-H522 lung 1.73%

O=C(N=c1n(-c2ccccc2)nc2n1CCN2C1=NCCN1)c1ccc(Cl)cc1
inactive: NCI-H23 lung 86.9% | NCI-H322M lung 91.2% | HOP-62 NSCLC 91.6% | NCI-H460 lung 77.3% | HOP-92 NSCLC 61% | NCI-H522 lung 95.9% | A549/ATCC NSCLC 83.4% | 786-0 renal 104% | COLO 205 colon 62.2%

N/C(=N\c1nc2ccccc2[nH]1)NC(=O)Cc1cccc2ccccc12
inactive: NCI-H23 lung 76.5% | NCI-H322M lung 85.3% | HOP-62 NSCLC 108% | NCI-H460 lung 84.4% | HOP-92 NSCLC 64.6% | NCI-H522 lung 63.7% | A549/ATCC NSCLC 69.7% | 786-0 renal 70.4% | COLO 205 colon 90.6%

COc1ccc(-c2cc(-c3ccc(OC)c(OC)c3)nc(SCCCCCC(=O)NO)n2)cc1
inactive: NCI-H23 lung 68.7% | NCI-H322M lung 70.6% | HOP-62 NSCLC 60.3% | NCI-H460 lung 62.3% | HOP-92 NSCLC 27.6% | A549/ATCC NSCLC 85.7% | 786-0 renal 94.1%
active: NCI-H522 lung 6.61%

COC(=O)c1c(C)[nH]c(/C=C2\N=C(c3ccc[nH]3)C=C2OC)c1C
active: NCI-H322M lung -2.96% | HOP-62 NSCLC -17.5% | NCI-H460 lung 4.82% | HOP-92 NSCLC -41.8% | NCI-H522 lung -60.1% | A549/ATCC NSCLC -24.4% | 786-0 renal -27.7% | COLO 205 colon -54.2%
inactive: NCI-H23 lung 10%

CC[C@@](C)(NC(=O)[C@H](C)NC(=O)CCNC(=O)C(C)(C)NC(=O)[C@H](C)NC(=O)[C@@H]1CCCN1C(=O)[C@@](C)(CC)NC(=O)[C@H](Cc1ccccc1)NC(=O)C1CCCN1C(=O)C(C)(C)NC(=O)C1CCCN1C(=O)C(C)(C)NC(C)=O)C(=O)NCCC(=O)N[C@@H](CC(C)C)C(=O)NC(C)(C)C(=O)NCCC(=O)N[C@@H](CC(C)C)C(=O)NC(C)(C)C(=O)NC(C)(C)C(=O)N[C@@H](CC(C)C)C(=O)NCCC(=O)NCO (stereo partly drawn)
active: NCI-H23 lung -89.5% | NCI-H322M lung -87.9% | HOP-62 NSCLC -92% | NCI-H460 lung -78.1% | HOP-92 NSCLC -94.7% | NCI-H522 lung -84.2% | A549/ATCC NSCLC -81.3% | 786-0 renal -94.6% | COLO 205 colon -87.9%

CCN(CC)c1cc(N)c(Cc2c(N)cc(N(CC)CC)cc2Cl)c(Cl)c1
inactive: NCI-H226 lung 45.6% | NCI-H322M lung 96.9% | HOP-62 NSCLC 51.8% | NCI-H460 lung 35% | HOP-92 NSCLC 26.1% | A549/ATCC NSCLC 47% | 786-0 renal 74.3% | COLO 205 colon 21.4%
active: NCI-H522 lung -3.79%

CC1(C)CC[C@]23CC[C@]4(C)[C@H](CC[C@@H]5[C@@]6(C)C/C(=C/c7cccnc7)C(=O)C(C)(C)[C@@H]6CC[C@]54C)[C@H]2[C@H]1OC3=O
inactive: NCI-H322M lung 65.2% [100 µM] | HOP-62 NSCLC 25.2% [100 µM] | NCI-H460 lung 23.2% [100 µM] | HOP-92 NSCLC 24.8% [100 µM] | NCI-H522 lung 30.5% [100 µM] | A549/ATCC NSCLC 44.8% [100 µM] | 786-0 renal 45.5% [100 µM] | COLO 205 colon 23.1% [100 µM]

O=C(Nc1cc(F)cc2cccnc12)c1cnc(N2CCNCC2)cn1
inactive: NCI-H226 lung 100% | NCI-H322M lung 69.3% | HOP-62 NSCLC 85.2% | NCI-H460 lung 80.6% | HOP-92 NSCLC 49.1% | NCI-H522 lung 54.5% | A549/ATCC NSCLC 88.1% | 786-0 renal 89.1% | COLO 205 colon 13.9%

COc1c(C(C)=O)c(OCCCCOc2c(C(C)=O)c(OC)c3ccoc3c2OC)c(OC)c2occc12
inactive: NCI-H226 lung 65.4% | NCI-H322M lung 85.2% | HOP-62 NSCLC 117% | NCI-H460 lung 80.1% | HOP-92 NSCLC 57.3% | A549/ATCC NSCLC 64.7% | 786-0 renal 89% | COLO 205 colon 77%
active: NCI-H522 lung -7.73%

COc1ccc(/C=C(/C2=NCCN2)n2ccc3ccccc32)cc1
inactive: NCI-H226 lung 81.5% | NCI-H322M lung 92% | HOP-62 NSCLC 97.1% | NCI-H460 lung 93.1% | HOP-92 NSCLC 56.7% | NCI-H522 lung 85.9% | A549/ATCC NSCLC 99.8% | 786-0 renal 88.8% | COLO 205 colon 83.9%

COc1ccc(C2CC(c3ccc4ccccc4c3)=NN2c2nc(O)c(C3=c4cc(OC)ccc4=NC3=O)s2)cc1 (stereo not drawn)
active: NCI-H322M lung -17% | HOP-62 NSCLC -60.7% | NCI-H460 lung -39.8% | HOP-92 NSCLC -67.7% | NCI-H522 lung -74.1% | A549/ATCC NSCLC -72.4% | 786-0 renal -73.3% | COLO 205 colon -73.3%

Cn1cc(-c2noc(C(=O)c3cn(C)c4ncccc34)n2)c2ccccc21
inactive: NCI-H226 lung 89.4% | NCI-H322M lung 95.5% | HOP-62 NSCLC 95% | NCI-H460 lung 99.3% | HOP-92 NSCLC 41.4% | NCI-H522 lung 81.1% | A549/ATCC NSCLC 100% | 786-0 renal 94.5% | COLO 205 colon 99.8%
